# Laboratory results from PubChem BioAssay (NCATS).
# Values without a mark were called inactive. Results filed as inconclusive are left out. Entries that show only a call come without a potency. Activity calls are given as the source filed them. Unless noted, calls come from the whole dose curve; as a rule, active = well fitted curve in the direction sought with a large enough effect; inconclusive = small, poorly fitted or top-dose-only effect, or another doubt; inactive = no such curve, though single readings can be large; an effect the other way counts as inactive or inconclusive. Residues, ends and D or L forms follow the SMILES beside them. *: point of attachment. Cbz = O=C(OCc1ccccc1)*
# Legend:
# MKL-1 = experiment: qHTS assay to identify novel small-molecules to repurpose for Merkel cell carcinoma treatment (AID 1296009); details: MCC and control cell lines, CellTiter-Glo viability, 72 h; series mostly up to 46 µM; note: nearly all actives have a fitted effect of over 60% in size; note: potency is the fitted concentration of half-maximal effect
# In short: (§1)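 After compound transfer in DMSO, plates were kept 72 hr at 37 degree celsius. Luminescent ATP signal from CellTiter-Glo served as viability measure, normalized against DMSO and no-cell controls.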
# MKL-2 = experiment: as above; details: MCC and control cell lines, CellTiter-Glo viability, 72 h; series mostly up to 46 µM
# In short: as §1
# UISO = experiment: as above; details: MCC and control cell lines, CellTiter-Glo viability, 72 h; series mostly up to 46 µM
# In short: as §1
# WaGa = experiment: as above; details: MCC and control cell lines, CellTiter-Glo viability, 72 h; series mostly up to 46 µM
# In short: as §1
# [1] = biological target: Nuclear receptor subfamily 1 group I member 2 (Rattus norvegicus) (UniProt Q9R1A7); experiment: qHTS assay for small molecule activators of the rat pregnane X receptor (rPXR) signaling pathway (AID 651751; call rule not given here); details: rPXR reporter cells, luciferase (One-Glo), 24 h
# Nuclear receptor subfamily 1 group I member 2 (Rattus norvegicus), sequence (Q9R1A7 whole entry, looked up): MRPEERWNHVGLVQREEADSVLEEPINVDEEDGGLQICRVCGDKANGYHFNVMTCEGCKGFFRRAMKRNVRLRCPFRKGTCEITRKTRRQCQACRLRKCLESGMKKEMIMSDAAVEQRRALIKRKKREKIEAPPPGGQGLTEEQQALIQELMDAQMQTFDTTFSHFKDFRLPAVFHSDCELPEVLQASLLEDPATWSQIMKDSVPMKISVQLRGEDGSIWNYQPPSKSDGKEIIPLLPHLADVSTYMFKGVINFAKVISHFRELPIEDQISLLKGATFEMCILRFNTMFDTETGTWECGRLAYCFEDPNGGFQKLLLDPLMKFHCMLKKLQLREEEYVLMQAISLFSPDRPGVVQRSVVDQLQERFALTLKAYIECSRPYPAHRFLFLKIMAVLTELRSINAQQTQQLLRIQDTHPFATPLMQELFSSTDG
# [2] = qHTS assay for small molecule activators of the human pregnane X receptor (PXR) signaling pathway (AID 720659; call rule not given here)
# [3] = Drug repurposing screens with cells derived from glioblastoma tumor samples (AID 1345199); details: GBM patient neurospheres viability, ATP luminescence, 48 h; Potency: tumour line A; series mostly up to 46.1 µM; note: nearly all actives have a fitted effect of over 40% in size
# In short: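 Four patient lines of CD133+ GBM neurospheres were screened at several concentrations; hits were retested in those lines plus three slower-growing GBM lines, using 48-hour treatment and ATP-based viability.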
# [4] = qHTS assay to identify inhibitors of the type 1 interferon - major histocompatibility complex class I in skeletal muscle: Counter screen cell viability and HiBit confirmation (AID 1347412); details: iHSKM muscle cells + IFN-b, HiBiT or CellTiter-Glo, 24 h; Potency: HiBiT; Viability, at 45.9 µM (top of the series); note: potency is the fitted concentration of half-maximal effect; nearly all actives have a fitted effect of over 60% in size
# In short: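 CRISPR HLA-B*08:01-HiBit immortalized human myoblasts (C25cl48) stimulated with 4 ng/ml IFN-beta and compounds (12-point 1:3, top 46 uM final) for 24 h at 37 C. Duplicate plates read by HiBit lytic luminescence or CellTiter Glo ATP.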
# CASKI = experiment: Primary qHTS to identify gynecologic anti-cancer compounds using libraries of approved drugs and bioactive compounds (AID 1345084); details: Gynecologic cancer cell panel viability, ATPlite luminescence, 48 h; series mostly up to 57.5 µM; note: nearly all actives have a fitted effect of over 55% in size; note: potency is the fitted concentration of half-maximal effect
# In short: (§2)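 Five-concentration response, 48 h; readout is ATP-driven luciferase luminescence.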
# Es-2 = experiment: as above; details: Gynecologic cancer cell panel viability, ATPlite luminescence, 48 h; series mostly up to 57.5 µM
# In short: as §2
# HeLa = experiment: as above; details: Gynecologic cancer cell panel viability, ATPlite luminescence, 48 h; series mostly up to 57.5 µM
# In short: as §2
# Hek293T = experiment: as above; details: Gynecologic cancer cell panel viability, ATPlite luminescence, 48 h, control line for the selectivity index; series mostly up to 57.5 µM
# In short: as §2
# OV90 = experiment: as above; details: Gynecologic cancer cell panel viability, ATPlite luminescence, 48 h; series mostly up to 57.5 µM
# In short: as §2
# Tov-21-G = experiment: as above; details: Gynecologic cancer cell panel viability, ATPlite luminescence, 48 h; series mostly up to 57.5 µM
# In short: as §2
# SKOV3 = experiment: as above; details: Gynecologic cancer cell panel viability, ATPlite luminescence, 48 h; series mostly up to 57.5 µM
# In short: as §2
# C33A = experiment: as above; details: Gynecologic cancer cell panel viability, ATPlite luminescence, 48 h; series mostly up to 57.5 µM
# In short: as §2
# JEG-3 = experiment: as above; details: Gynecologic cancer cell panel viability, ATPlite luminescence, 48 h; series mostly up to 57.5 µM
# In short: as §2
# PA-1 = experiment: as above; details: Gynecologic cancer cell panel viability, ATPlite luminescence, 48 h; series mostly up to 57.5 µM
# In short: as §2
# Tov112D = experiment: as above; details: Gynecologic cancer cell panel viability, ATPlite luminescence, 48 h; series mostly up to 57.5 µM
# In short: as §2
# NIH3T3 = experiment: qHTS assay to identify novel small-molecules to repurpose for Merkel cell carcinoma treatment (AID 1296009); details: MCC and control cell lines, CellTiter-Glo viability, 72 h; at 44.8 µM (top of the series) unless noted; note: nearly all actives have a fitted effect of over 60% in size; note: potency is the fitted concentration of half-maximal effect
# In short: as §1
compound,measurement,setting,value
O=C1c2cccc(O)c2C(=O)c2c(O)cc(CO)cc21,Potency,MKL-1,inactive
same,Potency,MKL-2,inactive
same,Potency,UISO,inactive
same,Potency,WaGa,inactive
same,max response,[1],-0.0257%
same,outcome,[2],inactive
OC[C@@H](O)[C@@H](O)[C@H](O)[C@@H](O)CO,Potency,MKL-1,inactive
same,Potency,MKL-2,inactive
same,Potency,UISO,inactive
same,Potency,WaGa,inactive
same,max response,[1],14.3%
same,outcome,[2],inactive
O=C1c2c(O)cccc2[C@@H]([C@@H]2O[C@H](CO)[C@@H](O)[C@H](O)[C@H]2O)c2cc(CO)cc(O)c21,Potency,MKL-1,inactive
same,Potency,MKL-2,inactive
same,Potency,UISO,inactive
same,Potency,WaGa,inactive
same,Potency,[3],inactive
CCc1cc(C(C)=NOCc2ccc(C3CCCCC3)c(C(F)(F)F)c2)ccc1CN1CC(C(=O)O)C1,Potency,MKL-1,inactive
same,Potency,MKL-2,6.62 µM (active)
same,Potency,WaGa,inactive
CC(C)C[C@@H](C=O)NC(=O)[C@H](CC(C)C)NC(=O)[C@H](CC(C)C)NC(=O)OCc1ccccc1 (Cbz-Leu-Leu-Leu-aldehyde),Potency,MKL-1,0.935 µM (active)
same,Potency,MKL-2,0.743 µM (active)
same,Potency,UISO,1.18 µM (active)
same,Potency,WaGa,0.935 µM (active)
same,Potency,[4],6.25 µM (active)
Cc1coc2c1C(=O)C(=O)c1c-2ccc2c(C)cccc12,Potency,MKL-1,inactive
same,Potency,MKL-2,inactive
same,Potency,WaGa,inactive
same,Potency,CASKI,inactive
same,Potency,Es-2,inactive
same,Potency,HeLa,inactive
same,Potency,Hek293T,inactive
same,Potency,OV90,inactive
same,Potency,Tov-21-G,inactive
C[C@H]1[C@@H](OC(=O)CCC(=O)O)O[C@@H]2O[C@@]3(C)CC[C@@H]4[C@H](C)CC[C@@H]1[C@@]24OO3,Potency,MKL-1,10.5 µM (active)
same,Potency,MKL-2,5.26 µM (active)
same,Potency,UISO,4.18 µM (active)
same,Potency,WaGa,6.62 µM (active)
same,Potency,CASKI,inactive
same,Potency,OV90,inactive
same,Potency,SKOV3,inactive
CC(C)(C)c1nc2c3cc[nH]c(=O)c3c3cc(F)ccc3c2[nH]1,Potency,MKL-1,inactive
same,Potency,MKL-2,inactive
same,Potency,WaGa,inactive
Oc1cc(-c2nc(-c3ccccc3)[nH]c2-c2ccncc2)ccc1Cl,Potency,MKL-1,inactive
same,Potency,MKL-2,inactive
same,Potency,UISO,inactive
same,Potency,C33A,inactive
same,Potency,HeLa,inactive
same,Potency,Hek293T,inactive
same,Potency,JEG-3,inactive
same,Potency,PA-1,inactive
same,Potency,SKOV3,inactive
same,Potency,Tov-21-G,17.8 µM (active)
same,Potency,Tov112D,inactive
Cn1cnc2c(F)c(Nc3ccc(Br)cc3F)c(C(=O)NOCCO)cc21,Potency,MKL-1,inactive
same,Potency,MKL-2,inactive
same,Potency,UISO,inactive
same,Potency,WaGa,inactive
same,Potency,C33A,inactive
same,Potency,CASKI,inactive
same,Potency,HeLa,inactive
same,Potency,Hek293T,inactive
same,Potency,JEG-3,inactive
same,Potency,OV90,224 nM (active)
same,Potency,SKOV3,inactive
same,Potency,Tov112D,inactive
COC1=C(OC)C(=O)C(CC=C(C)CCC=C(C)CCC=C(C)CCC=C(C)CCC=C(C)CCC=C(C)CCC=C(C)CCC=C(C)CCC=C(C)CCC=C(C)C)=C(C)C1=O,Potency,MKL-1,inactive
same,Potency,MKL-2,inactive
same,Potency,UISO,inactive
same,Potency,WaGa,inactive
same,Potency,[3],inactive
CON=C(C(=O)N[C@@H]1C(=O)N2C(C(=O)O)=C(CSC(=O)c3ccco3)CS[C@H]12)c1csc(N)n1,Potency,MKL-1,inactive
same,Potency,MKL-2,inactive
same,Potency,WaGa,inactive
O=C(O)C(=O)Nc1cccc(C2=NN=N[N]2)c1,Potency,MKL-1,inactive
same,Potency,MKL-2,inactive
same,Potency,UISO,inactive
same,Potency,WaGa,inactive
same,Potency,[3],inactive
C=C1C(=CC=C2CCC[C@]3(C)[C@@H]([C@H](C)CCCC(C)(C)O)CC[C@@H]23)C[C@@H](O)C[C@@H]1O,Potency,MKL-1,16.6 µM (active)
same,Potency,MKL-2,6.62 µM (active)
same,Potency,WaGa,1.48 µM (active)
Nc1ccn(C[C@@H](CO)OCP(=O)(O)O)c(=O)n1,Potency,MKL-1,inactive
same,Potency,MKL-2,inactive
same,Potency,UISO,inactive
same,Potency,WaGa,inactive
same,Potency,[3],inactive
CCOC(=O)N1CCN([N+]([O-])=NOc2ccc([N+](=O)[O-])cc2[N+](=O)[O-])CC1,Potency,MKL-1,10.5 µM (active)
same,Potency,MKL-2,6.62 µM (active)
same,Potency,WaGa,11.8 µM (active)
Cn1cc(C=CC(=O)c2cccc(F)c2)cc1C=CC(=O)NO,Potency,MKL-1,inactive
same,outcome,NIH3T3,inactive
same,Potency,UISO,inactive
COc1cc2c(cc1OC)[C@@H]1C(=O)c3ccc4c(c3O[C@@H]1CO2)C=CC(C)(C)O4,Potency,MKL-1,1.87 µM (active)
same,Potency,MKL-2,0.935 µM (active)
same,Potency,WaGa,0.662 µM (active)
CS(=O)(=O)N1CCc2c(-c3cnc(N)nc3)nc(N3CCOCC3)nc21,Potency,MKL-1,inactive
same,Potency,MKL-2,inactive
same,Potency,CASKI,2 µM (active)
same,Potency,HeLa,3.55 µM (active)
same,Potency,Hek293T,3.55 µM (active)
same,Potency,OV90,4470 nM (active)
same,Potency,PA-1,1.78 µM (active)
same,Potency,SKOV3,1.26 µM (active)
C[C@@H](Cc1cc2c(c(C(N)=O)c1)N(CCCO)CC2)NCCOc1ccccc1OCC(F)(F)F,Potency,MKL-1,inactive
same,Potency,MKL-2,inactive
same,Potency,UISO,inactive
same,Potency,WaGa,inactive
same,Potency,JEG-3,inactive
same,Potency,PA-1,31.6 µM (active)
CCOC(=O)N1CCN([N+]([O-])=NOc2ccc([N+](=O)[O-])cc2C#N)CC1,Potency,MKL-1,1.66 µM (active)
same,Potency,MKL-2,1.18 µM (active)
same,Potency,WaGa,3.72 µM (active)
Cc1cnc(Nc2ccc(N3CCN(C)CC3)cc2)nc1Nc1cccc(S(=O)(=O)NC(C)(C)C)c1,Potency,MKL-1,10.5 µM (active)
same,Potency,MKL-2,10.5 µM (active)
same,Potency,WaGa,11.8 µM (active)
same,Potency,[4],2.79 µM (active)
CN(C)CCN1C(=O)c2cccc3cc(N)cc(c23)C1=O,Potency,MKL-1,14.8 µM (active)
same,Potency,MKL-2,18.7 µM (active)
same,Potency,UISO,7.43 µM (active)
same,Potency,WaGa,9.35 µM (active)
same,Potency,[4],8.83 µM (active)
